Laboratory results published in PubChem BioAssay AID1159580 (chemical genetic matrix, 2015).
The whole screen tested about 5,500 compounds, of which about 2,000 (36%) were called active. Inconclusive results (about 18%) are left out. No stated cut-off is given here; in the data, active means normalized growth mostly below about 0.91 (no sharp cut-off); inconclusive means no clear call, values can overlap the other calls; inactive means mostly above about 0.92. This is one part of the list.

Assay: chemical genetic growth profiling, strain panel (AID 1159580);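 further: tested at 20 µM; growth read once vehicle control cultures reached saturation at 30 °C; 1 = growth at the plate median or of vehicle wells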
Details: growth OD

Measured: normalized growth

NCCCC[C@H](N[C@@H](CCc1ccccc1)C(=O)O)C(=O)N1CCC[C@H]1C(=O)O
inactive: S. cerevisiae deletion strains, locus YKL009W, strain mrt4, stronger effect = lower value 0.973 | S. cerevisiae deletion strains, locus YKL068W, stronger effect = lower value 0.99 | S. cerevisiae deletion strains, locus YKL085W, strain MDH1 (second series), stronger effect = lower value 0.993 | S. cerevisiae deletion strains, locus YKL085W, strain MDH1, stronger effect = lower value 0.993 | S. cerevisiae deletion strains, locus YKL160W, strain elf1, stronger effect = lower value 0.999 | S. cerevisiae deletion strains, locus YKL190W, strain CNB1, stronger effect = lower value 0.981 | S. cerevisiae deletion strains, locus YKR001C, strain vps1, stronger effect = lower value 1.01 | S. cerevisiae deletion strains, locus YKR026C, strain gcn3, stronger effect = lower value 1.04 | S. cerevisiae deletion strains, locus YKR091W, strain srl3, stronger effect = lower value 1.01 | S. cerevisiae deletion strains, locus YLL001W, strain dnm1, stronger effect = lower value 1 | S. cerevisiae deletion strains, locus YLL026W, stronger effect = lower value 0.994 | S. cerevisiae deletion strains, locus YLL041C, strain sdh2, stronger effect = lower value 0.97 | S. cerevisiae deletion strains, locus YLR027C, strain aat2, stronger effect = lower value 0.998 | S. cerevisiae deletion strains, locus YLR039C, strain RIC1, stronger effect = lower value 0.985 | S. cerevisiae deletion strains, locus YLR058C, strain SHM2, stronger effect = lower value 0.984 | S. cerevisiae deletion strains, locus YLR102C, strain apc9, stronger effect = lower value 0.996 | S. cerevisiae deletion strains, locus YLR113W, strain HOG1, stronger effect = lower value 1.01 | S. cerevisiae deletion strains, locus YLR221C, strain rsa3, stronger effect = lower value 0.981 | S. cerevisiae deletion strains, locus YLR258W, strain gsy2, stronger effect = lower value 1.01 | S. cerevisiae deletion strains, locus YLR262C, strain YPT6 (second series), stronger effect = lower value 1.01 | S. cerevisiae deletion strains, locus YLR262C, strain YPT6, stronger effect = lower value 0.94 | S. cerevisiae deletion strains, locus YLR268W, strain sec22, stronger effect = lower value 1 | S. cerevisiae deletion strains, locus YLR320W, strain mms22, stronger effect = lower value 1.03 | S. cerevisiae deletion strains, locus YLR330W, strain CHS5, stronger effect = lower value 0.994 | S. cerevisiae deletion strains, locus YLR342W, strain FKS1 (second series), stronger effect = lower value 1.05 | S. cerevisiae deletion strains, locus YLR342W, strain FKS1, stronger effect = lower value 1 | S. cerevisiae deletion strains, locus YLR357W, strain rsc2, stronger effect = lower value 1.04 | S. cerevisiae deletion strains, locus YLR370C, strain arc18, stronger effect = lower value 0.971 | S. cerevisiae deletion strains, locus YLR371W, strain rom2, stronger effect = lower value 1 | S. cerevisiae deletion strains, locus YLR384C, strain iki3, stronger effect = lower value 0.978 | S. cerevisiae deletion strains, locus YLR418C, strain cdc73, stronger effect = lower value 1 | S. cerevisiae deletion strains, locus YML016C, strain PPZ1, stronger effect = lower value 0.992 | S. cerevisiae deletion strains, locus YML032C, strain rad52, stronger effect = lower value 0.999 | S. cerevisiae deletion strains, locus YML120C, strain ndi1, stronger effect = lower value 0.976 | S. cerevisiae deletion strains, locus YML124C, strain tub3, stronger effect = lower value 0.995 | S. cerevisiae deletion strains, locus YMR058W, strain fet3, stronger effect = lower value 1.02 | S. cerevisiae deletion strains, locus YMR078C, strain ctf18, stronger effect = lower value 0.998 | S. cerevisiae deletion strains, locus YMR125W, strain sto1, stronger effect = lower value 1.04 | S. cerevisiae deletion strains, locus YMR129W, stronger effect = lower value 0.964 | S. cerevisiae deletion strains, locus YMR205C, strain PFK2, stronger effect = lower value 0.984 | S. cerevisiae deletion strains, locus YMR223W, strain ubp8, stronger effect = lower value 0.983 | S. cerevisiae deletion strains, locus YMR231W, strain pep5, stronger effect = lower value 1.02 | S. cerevisiae deletion strains, locus YMR307W, strain GAS1, stronger effect = lower value 1.05 | S. cerevisiae deletion strains, locus YNL067W, strain RPL9B, stronger effect = lower value 0.964 | S. cerevisiae deletion strains, locus YNL071W, strain lat1, stronger effect = lower value 1.02 | S. cerevisiae deletion strains, locus YNL128W, strain TEP1, stronger effect = lower value 0.989 | S. cerevisiae deletion strains, locus YNL153C, strain GIM3, stronger effect = lower value 0.955 | S. cerevisiae deletion strains, locus YNL183C, strain NPR1, stronger effect = lower value 0.96 | S. cerevisiae deletion strains, locus YNL209W, strain ssb2, stronger effect = lower value 1.01 | S. cerevisiae deletion strains, locus YNL233W, strain BNI4, stronger effect = lower value 0.975 | S. cerevisiae deletion strains, locus YNL248C, strain rpa49, stronger effect = lower value 1.01 | S. cerevisiae deletion strains, locus YNL250W, strain rad50, stronger effect = lower value 0.982 | S. cerevisiae deletion strains, locus YNL271C, strain bni1, stronger effect = lower value 0.997 | S. cerevisiae deletion strains, locus YNL298W, strain CLA4, stronger effect = lower value 0.993 | S. cerevisiae deletion strains, locus YNL307C, strain MCK1, stronger effect = lower value 1.01 | S. cerevisiae deletion strains, locus YNL322C, strain KRE1 (second series), stronger effect = lower value 1.02 | S. cerevisiae deletion strains, locus YNL322C, strain KRE1, stronger effect = lower value 0.993 | S. cerevisiae deletion strains, locus YNR049C, strain mso1, stronger effect = lower value 0.964 | S. cerevisiae deletion strains, locus YNR052C, strain pop2, stronger effect = lower value 1.01 | S. cerevisiae deletion strains, locus YOL006C, strain TOP1, stronger effect = lower value 0.922 | S. cerevisiae deletion strains, locus YOL012C, strain htz1 1.17 | S. cerevisiae deletion strains, locus YOL147C, strain pex11, stronger effect = lower value 0.988 | S. cerevisiae deletion strains, locus YOR001W, strain rrp6, stronger effect = lower value 0.967 | S. cerevisiae deletion strains, locus YOR061W, strain CKA2, stronger effect = lower value 0.956 | S. cerevisiae deletion strains, locus YOR069W, strain VPS5, stronger effect = lower value 0.998 | S. cerevisiae deletion strains, locus YOR070C, strain gyp1, stronger effect = lower value 0.941 | S. cerevisiae deletion strains, locus YOR080W, strain dia2, stronger effect = lower value 0.992 | S. cerevisiae deletion strains, locus YOR083W, strain WHI5, stronger effect = lower value 1.01 | S. cerevisiae deletion strains, locus YOR106W, strain vam3, stronger effect = lower value 1 | S. cerevisiae deletion strains, locus YOR136W, strain idh2, stronger effect = lower value 0.994 | S. cerevisiae deletion strains, locus YOR144C, strain elg1, stronger effect = lower value 0.998 | S. cerevisiae deletion strains, locus YOR184W, strain ser1, stronger effect = lower value 1 | S. cerevisiae deletion strains, locus YOR231W, strain MKK1, stronger effect = lower value 1.04 | S. cerevisiae deletion strains, locus YOR265W, strain rbl2, stronger effect = lower value 0.987 | S. cerevisiae deletion strains, locus YOR270C, strain vph1, stronger effect = lower value 1.04 | S. cerevisiae deletion strains, locus YOR290C, strain snf2, stronger effect = lower value 1.02 | S. cerevisiae deletion strains, locus YOR316C, strain cot1, stronger effect = lower value 1 | S. cerevisiae deletion strains, locus YPL051W, strain arl3, stronger effect = lower value 1.01 | S. cerevisiae deletion strains, locus YPL078C, strain atp4, stronger effect = lower value 1.02 | S. cerevisiae deletion strains, locus YPL106C, strain sse1, stronger effect = lower value 0.949 | S. cerevisiae deletion strains, locus YPL240C, strain hsp82, stronger effect = lower value 0.986 | S. cerevisiae deletion strains, locus YPL256C, strain CLN2, stronger effect = lower value 1.02 | S. cerevisiae deletion strains, locus YPR119W, strain clb2, stronger effect = lower value 0.994 | S. cerevisiae deletion strains, locus YPR141C, strain kar3, stronger effect = lower value 0.985 | S. cerevisiae deletion strains, locus YPR163C, strain tif3, stronger effect = lower value 0.988 | S. cerevisiae deletion strains, locus YPR167C, strain met16, stronger effect = lower value 0.999 | S. cerevisiae deletion strains, strain wtn01, stronger effect = lower value 0.998 | S. cerevisiae strains, strain wild type, stronger effect = lower value 0.982
